# Shown are actives, neighbours in structure and some others; about 15% of the full set was active somewhere.
# SARS PLP yeast: qHTS of Yeast-based Assay for SARS-CoV PLP | S. cerevisiae expressing SARS-CoV PLpro, growth rescue | 330,000 compounds, 0.19% hits | Potency, µM (doses to about 32.9 µM), for the others: at the top dose activity, positive = growth rescue, hits mostly activators; calls by dose curve; also: potency is read from the fitted curve at half-maximal effect; 0% is about no effect; nearly all actives have a fitted effect of over 55% in size
# Pf growth 96h: Primary qHTS for delayed death inhibitors of the malarial parasite plastid, 96 hour incubation | P. falciparum luciferase reporter growth, 96 h | Potency, µM (highest dose often 28.7 µM), for the others: at the top dose activity change, negative = inhibition, most hits filed as inhibitors | 320,000 compounds, 6.9% hits; also: potency is read from the fitted curve at half-maximal effect; % is scaled to controls: 0 for no effect and ±100 for the full control effect
#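 P. falciparum expressing integrated firefly luciferase, in erythrocytes at 2% hematocrit, 0.05% parasitemia, incubated with compounds 96 h at 37 C, 5% CO2. Growth inhibition read as loss of luminescence; two-generation exposure targets delayed-death apicoplast inhibitors.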
# HCMV inh: qHTS Assay for inhibitors of the human cytomegalovirus (HCMV). AID 1259415, 2018. activity change, negative = inhibition, % at 57.5 µM. HFF cells, HCMV-luciferase reporter, 72 h; active compounds read low. 410,000 compounds, 4.5% hits; in the data active = activity change below about -60%; inconclusive = no clear call, values can overlap the other calls; inactive = above about -39%; also: % is scaled to controls: 0 for no effect and ±100 for the full control effect
#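 Compounds were evaluated in HFFs infected with an HCMV luciferase reporter virus (MOI 1 PFU/cell). Luciferase in lysates collected 72 h post infection served as the replication measure.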
# Sm TGR block: qHTS Assay for the Inhibitors of Schistosoma Mansoni Peroxiredoxins; purified TGR, DTNB reduction, TNB absorbance 405 nm; Potency, µM (series often up to 114 µM), without a hit: top-dose activity change, negative = inhibition, most hits filed as inhibitors; 360,000 compounds, 3% hits; AID 485364, 2010; also: potency is read from the fitted curve at half-maximal effect; % is scaled to controls: 0 for no effect and ±100 for the full control effect; nearly all actives have a fitted effect of over 60% in size
#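 TGR 20 nM + NADPH 100 uM (dispensed conc.), cpd preinc 15 min RT; start with NADPH (500 uM addition) then DTNB (15 mM addition). Kinetic TNB absorbance, 405 nm filter. Four-parameter Hill fit across titration.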
# HCV inh: qHTS Assay for Inhibitors of Hepatitis C Virus (HCV); Huh7.5.1 HCVcc-Cre infection, luciferase reporter, 44 h; Potency, µM (doses to about 41.8 µM), inactives show at the top dose activity change, negative = inhibition, usual class: inhibitors; 340,000 compounds, 3.4% hits; AID 651820, 2012; also: potency is read from the fitted curve at half-maximal effect; % is scaled to controls: 0 for no effect and ±100 for the full control effect
#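 After 44 h co-culture of compound, cells and HCVcc-Cre (~0.5 moi), substrate is added for 15 min at room temperature and luciferase measured over 15 sec. Cells were seeded at 1,000/well and pre-cultured 4 h.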
# Pf growth 48h: Primary qHTS for delayed death inhibitors of the malarial parasite plastid, 48 hour incubation | 310,000 compounds, 5.9% hits | AID 504832, 2011 | Potency, µM (doses to about 28.7 µM), without a hit: top-dose activity change, negative = inhibition, usual class: inhibitors | P. falciparum luciferase growth in erythrocytes, 48 h; also: potency is read from the fitted curve at half-maximal effect; % is scaled to controls: 0 for no effect and ±100 for the full control effect
#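 Here the parasites carry a stable luciferase gene and grow inside erythrocytes in Albumax-based RPMI medium with compound for one erythrocytic cycle. Activity is scored as loss of luminescent signal.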
# An asterisk follows results filed as active; u = inconclusive; x = no result shown; + = active, no number; ! = not active in a repeat. Unless noted, calls follow the shape of the dose curve; as a rule, active = well fitted curve in the direction sought with a large enough effect; inconclusive = small, poorly fitted or top-dose-only effect, or another doubt; inactive = no such curve, though single readings can be large; an effect the other way counts as inactive or inconclusive.
SMILES,SARS PLP yeast,Pf growth 96h,HCMV inh,Sm TGR block,HCV inh,Pf growth 48h
CCN1CCN(c2ccc(S(=O)(=O)N3CCCCC3)cc2NC(=O)/C=C/c2ccc([N+](=O)[O-])cc2)CC1,0%,1.9µM*,-19,6%,u,2.1µM*
Cc1ccc(N2C(=O)CS/C2=N\C(=S)Nc2ccccc2)cc1,1%,4.1µM*,11,2%,-20%,-19%
CC(=O)N1CCc2c(sc3c2c(=O)n(-c2ccccc2)c(=O)n3CC(=O)Nc2ccccc2)C1,x,x,52,-2%,x,x
CCOC(=O)c1ccc(N(CC(=O)NC2CCCC2)C(=O)CNC(=O)c2ccco2)cc1,-2%,7%,3,-14%,-2%,9.3µM*
Cc1ccc(C)c2[nH]c(=O)c(CN(CC3CCCO3)C(=S)NCc3ccco3)cc12 (stereo not drawn),-1%,u,0,28µM*,u,u
Cc1occc1C(=O)NCCCc1ccccc1,-22%,x,2,u,3%,35%
COc1ccc(CCNC(=O)COc2ccc(N(C)S(=O)(=O)c3ccc(C)cc3)cc2)cc1OC,-1%,2%,-34,1%,u,-22%
CCCNC(=O)c1cc(S(=O)(=O)N2CCCCC2)ccc1N1CCOCC1,2%,-8%,-22,-3%,32%,u
CSc1ccc(CCNC(=O)C2CCCN(S(=O)(=O)N(C)c3ccc(F)cc3)C2)cc1 (stereo not drawn),x,x,u,5%,x,x
COc1ccc(Cl)cc1C1=NOC2(CCC2)C(=O)N1Cc1ccc(NC(C)=O)cc1,x,x,-30,x,x,x
O=C(NCc1ccco1)c1ccccc1F,-1%,x,9,45µM*,0%,4%
COc1ccc(N=Nc2nc3cc(Br)c(Br)cc3n2C)c(OC)c1,x,u,-16,45µM*,u,10µM*
CCSc1nnc(N2C(=O)c3ccc(C(=O)c4ccc(C(=O)O)cc4)cc3C2=O)s1,-1%,10µM*,u,-24%,11%,9%
CCCN(CCC)CCCNC(=S)Nc1ccc2nc(N3CCCC3)cc(C)c2c1,0%,u,-81*,45µM*,10µM*,1.5µM*
COc1cccc(-c2cc(C(=O)N3CCc4ccccc4C3)[nH]n2)c1,-2%,u,-34,2%,-17%,73%
CN1C(=O)Cc2cc(S(=O)(=O)N3CCN(c4ccc(Cl)cc4)CC3)ccc21,-4%,7%,+!,-2%,-6%,u
COc1ccc2c3c([nH]c2c1)[C@H](CO)N(C(=O)c1cccnc1)CC31CN(C(=O)c2cccnc2)C1,x,x,-2,x,x,x
COc1ccccc1NS(=O)(=O)c1cccc(NC(=O)Nc2cccc(Cl)c2)c1,5%,u,-95*,-4%,u,u
CCOCCCN(C(=O)Cn1nnc2ccccc21)C(C(=O)NCc1ccco1)c1ccncc1 (stereo not drawn),0%,u,-13,16µM*,9%,-6%
O=C(NCc1cc(F)cc(F)c1)[C@H]1[C@H](CO)[C@H]2Cn3c(cccc3=O)[C@@H]1N2C(=O)c1ccccn1,x,x,-10,x,x,x
CCOc1ccc(-n2c(N)c(-c3nc4ccccc4[nH]3)sc2=S)cc1,-5%,x,-24,-6%,u,-20%
CCC1=C(OC(=O)N(CC)CC)N2C(=O)OC(=NCC(=O)OC)[C@]2(Cc2ccccc2)[C@H]2C1=CC[C@H]1C(=O)N(C)C(=O)[C@H]12,0%,u,9,u,2%,u

# Screening data deposited in PubChem by National Center for Advancing Translational Sciences (NCATS).
